Results: PubChem BioAssay (NCI)
Where “and” joins values, the source holds several entries; their conditions need not be identical. Equal entries are not always repeated. This is part of a sample that, as a whole, favours compounds with a hit. Of some 83,000 tested, about 20% had one in any assay.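 Single-concentration screen, 48 h exposure, 96-well plates. Endpoint: percent growth. Below 10 = active.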 Calls of active or inactive are those of the source.

How the values were obtained:
Test in all cases: NCI-60 one-dose screen, 48 h (100 = growth as untreated, 0 = no growth, -100 = all killed)
Conditions in all cases: 10 µM unless noted
[1] = system: NCI-H23 lung
[2] = system: NCI-H226 lung
[3] = system: NCI-H322M lung
[4] = system: HOP-62 NSCLC
[5] = system: NCI-H460 lung
[6] = system: HOP-92 NSCLC
[7] = system: NCI-H522 lung
[8] = system: A549/ATCC NSCLC
[9] = system: 786-0 renal
[10] = system: COLO 205 colon
[11] = system: DU-145 prostate
[12] = system: K-562 leukemia
[13] = system: MALME-3M melanoma
[14] = system: MDA-MB-231 breast
[15] = system: RXF 393 renal
[16] = system: SF-268 CNS
[17] = system: SF-295 CNS
[18] = system: SF-539 CNS
[19] = system: UACC-257 melanoma
[20] = system: M14 melanoma

Measured: growth

C/C=C/CC(C)C(O)[C@H](NC(=O)[C@@H]1CCCN1C(=O)[C@](C)(CC)NC(=O)CCCCCCCCC)C(=O)N[C@@](C)(CC)C(=O)N[C@@H](CCC(N)=O)C(=O)N[C@H](CCC(N)=O)C(=O)NC(C)(C)C(=O)NC(C)(C)C(=O)N[C@@H](CCC(N)=O)C(=O)N[C@H](CC(C)C)C(=O)N[C@H](CO)CC(C)C (stereo not given in full)
48.7% (inactive) and -50.7% (active): [10]
49% (inactive) and -24.9% (active): [2]
56.3% (inactive) and -78.5% (active): [4]
21.1% (inactive) and -71.1% (active): [19]
76% (inactive) and 9.75% (active): [8]
11.3% (inactive) and -81.6% (active): [17]
69.8% (inactive) and -15.9% (active): [3]
68.4% (inactive) and -71.3% (active): [1]
inactive: [12] 14.5% and 10.4%
active: [11] -21.7% and -48.7% | [15] 0.95% and -63%
63.4% (inactive) and -96% (active): [14]
20.8% (inactive) and -63.8% (active): [16]
75.3% (inactive) and -53.5% (active): [6]
39.5% (inactive) and -100% (active): [18]
63.6% (inactive) and -72.2% (active): [5]
29.9% (inactive) and -95.9% (active): [13]
54.7% (inactive) and -71.4% (active): [20]
14.7% (inactive) and -74.4% (active): [7]
47.7% (inactive) and -80.3% (active): [9]

NC(=O)n1c(=O)n(-c2cccc(C(F)(F)F)c2)c(=O)c2cc(-c3ccc(F)cc3F)ccc21
active: [1] -6% | [3] 0.936% | [4] -9.38% | [5] 4.55% | [6] -36.3% | [7] -11.2% | [8] 4.69% | [12] 5.61% | [13] -18.8% | [14] -24% | [15] -2.52% | [17] -10.1% | [19] -13.5%
inactive: [2] 13.2% | [9] 45% | [10] 87.5% | [11] 23.3% | [16] 16.6% | [18] 15.5% | [20] 11.1%

Nc1nc(=O)n([C@H]2C[C@H](O)[C@@H](CO)O2)cc1C=O
inactive: [1] 112% | [2] 111% | [3] 110% | [4] 95.6% | [5] 103% | [6] 57.7% | [7] 102% | [8] 103% | [9] 102% | [10] 14.5% | [11] 71.7% | [12] 97.2% | [13] 114% | [14] 85.1% | [15] 103% | [16] 110% | [17] 103% | [18] 100% | [19] 115% | [20] 105%

COc1cc(C(=O)c2cc(C(C)=O)c3cccc(C)n23)cc(OC)c1OC
active: [20] 5.73%
inactive: [1] 59.7% | [2] 51.6% | [3] 69.2% | [4] 36.7% | [5] 16.1% | [6] 33.5% | [7] 19.3% | [8] 50.2% | [9] 47.1% | [10] 11% | [11] 68.3% | [12] 15.6% | [13] 46.2% | [14] 37.4% | [15] 46.6% | [16] 54% | [17] 17.9% | [18] 46.8% | [19] 56%

O=C(CCCCCCNC(=O)C(O)(O)C(F)(F)F)Nc1ncc(-c2ccccc2)s1
active: [1] -1.99% | [3] 3.47% | [4] -6.52% | [5] 2.92% | [6] -19.4% | [7] -38.1% | [8] -12.9% | [10] -73.3% | [11] 3.28% | [15] -48.5% | [16] 1.35% | [17] -35.1%
inactive: [2] 14.9% | [9] 17.1% | [12] 11.7% | [13] 13.6% | [14] 15.9% | [18] 13.9% | [19] 20.8% | [20] 14.3%

CCC(=C(c1ccc(OCCN2CCCCCC2)cc1)c1ccc(OCCN2CCCCCC2)cc1)c1ccc(Cl)cc1
active: [5] -39.7% | [7] -5.58% | [8] -21.3% | [9] -81.1% | [10] -57.7% | [12] -32.8% | [13] -55.4% | [15] -72.3% | [17] -77.3% | [18] -79.6% | [19] -55.8% | [20] -74.4%
inactive: [1] 19.4% | [2] 52.1% | [3] 18% | [4] 58.2% | [6] 32.3% | [11] 39.4% | [14] 33.6% | [16] 56%

COc1ccc(Cn2cc(C#N)c(N)c2C(C)=O)cc1
inactive: [1] 101% | [2] 101% | [3] 98.8% | [4] 104% | [5] 104% | [6] 87.5% | [7] 102% | [8] 110% | [9] 111% | [10] 111% | [11] 107% | [12] 103% | [13] 102% | [14] 94.8% | [15] 102% | [16] 96.5% | [17] 110% | [18] 99.5% | [19] 106% | [20] 110%
